# Laboratory results: PubChem BioAssay AID504333 (National Center for Advancing Translational Sciences (NCATS), 2011)
# Among all 360,000 compounds or so, about 16,000 (4.4%) were called active. About 9% were inconclusive and are not listed. The entries come from a sample that favours actives as a whole. Unmarked numbers belong to inactive results. The call rests on the fitted dose curve; in most records, active means well fitted inhibition curve with a large enough effect; inconclusive means small, poorly fitted or top-dose-only effect; inactive means no such curve, though single readings can be large or run the other way.
# Molecular target: Bromodomain adjacent to zinc finger domain protein 2B (Homo sapiens) (UniProt Q9UIF8)
# Test: qHTS Assay for Inhibitors of BAZ2B; further: nearly all actives have a fitted effect of over 60% in size
# Settings: AlphaScreen BAZ2B-H3K14Ac peptide displacement; series mostly up to 114 µM; activity change, negative = inhibition: at the top concentration
# In short: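 AlphaScreen luminescence quantifies BAZ2B engagement of H3K14Ac peptide; the protein and biotinylated peptide are both at 50 nM final, buffer PBS pH 7.4 with 0.01% Tween-20, all steps at room temperature.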
# On the % scale 0 is the no-effect control and ±100 the full control effect; potency means the concentration at half of the fitted maximal effect.
# Sequence of Bromodomain adjacent to zinc finger domain protein 2B (Homo sapiens) (Q9UIF8 whole entry, looked up, the tested form may be a part): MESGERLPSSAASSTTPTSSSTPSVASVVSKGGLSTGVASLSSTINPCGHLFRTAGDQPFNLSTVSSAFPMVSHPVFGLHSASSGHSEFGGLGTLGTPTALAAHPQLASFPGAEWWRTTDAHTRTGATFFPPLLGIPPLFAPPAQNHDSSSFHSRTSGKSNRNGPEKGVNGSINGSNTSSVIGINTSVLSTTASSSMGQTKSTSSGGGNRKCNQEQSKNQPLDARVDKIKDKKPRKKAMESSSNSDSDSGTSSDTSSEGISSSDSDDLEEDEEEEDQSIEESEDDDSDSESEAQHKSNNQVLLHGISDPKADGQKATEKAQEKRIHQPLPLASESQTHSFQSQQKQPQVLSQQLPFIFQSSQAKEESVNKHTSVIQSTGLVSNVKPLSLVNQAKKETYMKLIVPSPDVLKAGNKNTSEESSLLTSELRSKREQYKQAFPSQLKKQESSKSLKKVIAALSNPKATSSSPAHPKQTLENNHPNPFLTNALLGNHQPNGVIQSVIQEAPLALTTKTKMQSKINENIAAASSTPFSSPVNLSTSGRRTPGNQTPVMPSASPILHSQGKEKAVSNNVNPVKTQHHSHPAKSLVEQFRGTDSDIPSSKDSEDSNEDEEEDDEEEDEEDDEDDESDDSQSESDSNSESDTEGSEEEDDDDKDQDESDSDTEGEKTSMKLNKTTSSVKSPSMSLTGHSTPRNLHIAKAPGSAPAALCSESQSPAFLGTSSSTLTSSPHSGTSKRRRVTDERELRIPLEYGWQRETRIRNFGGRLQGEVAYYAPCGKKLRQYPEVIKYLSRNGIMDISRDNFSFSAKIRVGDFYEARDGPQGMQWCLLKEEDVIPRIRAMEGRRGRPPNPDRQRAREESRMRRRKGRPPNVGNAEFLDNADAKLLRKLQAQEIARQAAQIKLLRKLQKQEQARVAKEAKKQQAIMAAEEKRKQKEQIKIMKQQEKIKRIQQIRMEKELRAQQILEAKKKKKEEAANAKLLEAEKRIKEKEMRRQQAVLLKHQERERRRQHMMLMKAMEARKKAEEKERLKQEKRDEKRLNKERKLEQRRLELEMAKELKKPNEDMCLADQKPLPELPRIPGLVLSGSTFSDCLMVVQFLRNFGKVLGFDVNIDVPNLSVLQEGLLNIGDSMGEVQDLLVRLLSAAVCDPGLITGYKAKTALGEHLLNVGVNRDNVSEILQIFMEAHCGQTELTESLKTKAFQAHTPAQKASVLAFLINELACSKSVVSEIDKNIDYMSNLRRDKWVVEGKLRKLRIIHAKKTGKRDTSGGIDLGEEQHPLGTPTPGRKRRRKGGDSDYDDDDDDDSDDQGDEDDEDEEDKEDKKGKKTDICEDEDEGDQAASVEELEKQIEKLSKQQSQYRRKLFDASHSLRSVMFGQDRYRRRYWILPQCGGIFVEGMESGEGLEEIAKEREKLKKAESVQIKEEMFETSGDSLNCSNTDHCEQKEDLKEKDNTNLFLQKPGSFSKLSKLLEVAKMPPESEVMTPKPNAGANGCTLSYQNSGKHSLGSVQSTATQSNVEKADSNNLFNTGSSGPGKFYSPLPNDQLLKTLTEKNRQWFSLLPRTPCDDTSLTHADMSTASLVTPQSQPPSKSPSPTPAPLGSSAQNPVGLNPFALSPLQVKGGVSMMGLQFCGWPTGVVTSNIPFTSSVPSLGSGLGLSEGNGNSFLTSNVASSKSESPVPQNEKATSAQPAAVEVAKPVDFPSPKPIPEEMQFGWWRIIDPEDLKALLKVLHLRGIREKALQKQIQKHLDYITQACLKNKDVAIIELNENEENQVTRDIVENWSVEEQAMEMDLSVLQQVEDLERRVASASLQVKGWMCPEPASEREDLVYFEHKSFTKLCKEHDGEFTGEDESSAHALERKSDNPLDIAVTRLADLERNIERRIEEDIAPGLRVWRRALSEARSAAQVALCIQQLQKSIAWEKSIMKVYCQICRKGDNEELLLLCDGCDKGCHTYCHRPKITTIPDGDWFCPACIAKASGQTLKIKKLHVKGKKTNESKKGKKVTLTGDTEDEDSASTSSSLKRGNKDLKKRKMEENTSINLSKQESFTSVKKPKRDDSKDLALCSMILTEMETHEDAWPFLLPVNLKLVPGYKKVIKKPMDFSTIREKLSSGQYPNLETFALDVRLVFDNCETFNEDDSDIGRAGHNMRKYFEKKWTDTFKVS
Structure (SMILES),"activity change, negative = inhibition",Potency
S=C(NCCc1ccccc1)NCc1ccccc1Cl,3.82%,
O=Cc1c(N2CCN(c3cccc(Cl)c3)CC2)nc2ccccn2c1=O,-33.1%,
O=C(CN1C(=O)C2C3CCC(C3)C2C1=O)Oc1ccc2ccccc2c1 (stereo not drawn),8.38%,
Nc1ccc(Nc2cc(O)c3ncccc3c2)cc1,,7.08 µM (active)
CN1CCN(CCCCOc2cccc3ccccc23)CC1,-14.2%,
CC(C)NC(=S)NN=C1CCCCCCCCCCC1,,35.5 µM (active)
O=C(CCCl)Nc1ccc(S(=O)(=O)NCc2ccco2)cc1,-31%,
Cc1ccc(SCC(=O)Nc2ccc3oc(-c4ccccc4F)nc3c2)cc1,-16.5%,
Cc1nc(NC(=O)c2cccc(Cl)c2)sc1-c1csc(Nc2cccc(Cl)c2)n1,-13.5%,
CN(CCOc1ccccc1)C(=O)c1cc(-c2ccco2)nc2ccccc12,,44.7 µM (active)
COC(=O)C1=C(C)NC(=O)CC1c1ccccc1OC (stereo not drawn),7.75%,
COc1cc([N+](=O)[O-])ccc1NC(=O)CN1CCCC1,-7.99%,
Cc1ccc(S(=O)(=O)c2nc(-c3ccco3)oc2SCC(=O)Nc2ccc(F)cc2)cc1,-0.883%,
CCOc1ccc(-n2c(O)c(/C=N/Nc3nnc(C)c(=O)[nH]3)c3ccccc3c2=O)cc1,,12.6 µM (active)
CCCN(C(=O)Cn1ncc2c([nH]c3ccc(C)cc32)c1=O)c1ccccc1C,1.79% [at 57.1 µM],
COc1cc2c3c(c1)/C(=C1/SC(=S)NC1=O)C(=O)N3C(C)(C)C=C2C,,44.7 µM (active)
COc1ccc(-c2csc(NC(=O)COC(=O)Cc3ccc(Cl)cc3Cl)n2)cc1,-0.543%,
CC(=O)Nc1ccc(NC(=O)CCCc2nc(-c3ccc(C(C)(C)C)cc3)no2)cc1,-13.7%,
CC(C)C(c1nnnn1Cc1ccccc1)N1CCC(C(N)=O)CC1 (stereo not drawn),7.71%,
O=C(NCCC1=CCCCC1)c1ccc2c(c1)N(Cc1ccccc1F)C(=O)c1ccccc1S2(=O)=O,-13.6%,
COc1ccc(/C=C(\C#N)C(=O)OCC(=O)N(C)C2CCS(=O)(=O)C2)cc1 (stereo not drawn),12.8%,
Cc1c(Cl)cccc1NC(=O)c1noc2c1CCCC2,30%,
CCOc1ccc(OCC)c(NS(=O)(=O)c2ccc3[nH]c(=O)ccc3c2)c1,-10.5%,
COC(=O)C1=C(C)N(C)C(=S)NC1c1ccccc1 (stereo not drawn),6.05%,
Clc1cccc(N=C2NN=C(c3ccc4c(c3)OCCO4)CS2)c1,-36.8%,
CN(C(=O)COC(=O)c1cc(-c2ccco2)nc2ccccc12)C1CCS(=O)(=O)C1 (stereo not drawn),,39.8 µM (active)
Cc1cc(C(=O)OCC(=O)NCc2ccco2)c(C)n1-c1ccccc1,-116%,
COCCn1c(C)cc(C(=O)COC(=O)CNC(=O)c2ccco2)c1C,11.5%,
